Measurements as given in PubChem BioAssay.
Calls of active or inactive are those of the source.

Experiments:
[1] = tested on: Plasmodium falciparum Sir2 (PF13_0152, Sir2A); test: Plasmodium falciparum Sir2A binding compounds – biochemical, small-molecule microarray, 635 nm fluorescence, primary screen (AID 1098); details: fluorescence 635 nm, higher = more signal;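 also: score merges spot fluorescence intensity with its signal-to-noise ratio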
[2] = probe aDKK1 binding to arrayed compounds – biochemical, biotinylated probe, 635/667 nm fluorescence, primary screen (AID 1099); details: small-molecule microarray, higher = more signal;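 also: score merges 667nm spot fluorescence with signal to noise across triplicate slides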
[3] = probe aCHRDL2 binding to arrayed compounds – biochemical, biotinylated probe, 635/667 nm fluorescence, primary screen (AID 1100); details: small-molecule microarray, higher = more signal
[4] = change in splice reporter luminescence, either direction, cell-based, HEK293, spliceosome inhibition project, primary screen (AID 1101); details: HEK293 splicing luciferase reporter, 24 h, higher = more signal, called active from +8 up or from −8 down;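 also: HEK293 cells carrying a splicing-competent luciferase reporter gene; test concentration not given here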
[5] = target: Fibroblast growth factor 10 (Homo sapiens) (UniProt O15520); test: compounds binding fibroblast growth factor 10 – biochemical, small-molecule microarray, 635 nm fluorescence, primary screen (AID 1102); details: FGF10 binding, fluorescence 635 nm, higher = more signal
Sequence of Fibroblast growth factor 10 (Homo sapiens) (O15520 whole entry, looked up): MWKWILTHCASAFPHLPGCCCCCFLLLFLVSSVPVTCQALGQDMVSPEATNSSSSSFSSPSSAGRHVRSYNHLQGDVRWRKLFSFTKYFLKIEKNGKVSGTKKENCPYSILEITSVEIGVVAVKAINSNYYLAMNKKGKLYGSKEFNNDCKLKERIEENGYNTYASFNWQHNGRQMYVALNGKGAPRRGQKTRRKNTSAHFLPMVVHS

[6] = tested on: glycogen synthase kinase-3 (GSK3A per assay name; protocol says GSK3B); test: compounds binding glycogen synthase kinase-3 – biochemical, small-molecule microarray, 635 nm fluorescence, GSK3A, primary screen (AID 1103); details: fluorescence 635 nm, higher = more signal; also: the record names both GSK3A and GSK3B
[7] = target: Epidermal growth factor receptor (Homo sapiens) (UniProt P00533); test: compounds binding epidermal growth factor receptor – biochemical, small-molecule microarray, 635 nm fluorescence, primary screen (AID 1104); details: EGFR binding, higher = more signal;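 also: score merges 667 nm emission intensity with spot signal to noise over triplicate slides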
Sequence of Epidermal growth factor receptor (Homo sapiens) (P00533 whole entry, looked up): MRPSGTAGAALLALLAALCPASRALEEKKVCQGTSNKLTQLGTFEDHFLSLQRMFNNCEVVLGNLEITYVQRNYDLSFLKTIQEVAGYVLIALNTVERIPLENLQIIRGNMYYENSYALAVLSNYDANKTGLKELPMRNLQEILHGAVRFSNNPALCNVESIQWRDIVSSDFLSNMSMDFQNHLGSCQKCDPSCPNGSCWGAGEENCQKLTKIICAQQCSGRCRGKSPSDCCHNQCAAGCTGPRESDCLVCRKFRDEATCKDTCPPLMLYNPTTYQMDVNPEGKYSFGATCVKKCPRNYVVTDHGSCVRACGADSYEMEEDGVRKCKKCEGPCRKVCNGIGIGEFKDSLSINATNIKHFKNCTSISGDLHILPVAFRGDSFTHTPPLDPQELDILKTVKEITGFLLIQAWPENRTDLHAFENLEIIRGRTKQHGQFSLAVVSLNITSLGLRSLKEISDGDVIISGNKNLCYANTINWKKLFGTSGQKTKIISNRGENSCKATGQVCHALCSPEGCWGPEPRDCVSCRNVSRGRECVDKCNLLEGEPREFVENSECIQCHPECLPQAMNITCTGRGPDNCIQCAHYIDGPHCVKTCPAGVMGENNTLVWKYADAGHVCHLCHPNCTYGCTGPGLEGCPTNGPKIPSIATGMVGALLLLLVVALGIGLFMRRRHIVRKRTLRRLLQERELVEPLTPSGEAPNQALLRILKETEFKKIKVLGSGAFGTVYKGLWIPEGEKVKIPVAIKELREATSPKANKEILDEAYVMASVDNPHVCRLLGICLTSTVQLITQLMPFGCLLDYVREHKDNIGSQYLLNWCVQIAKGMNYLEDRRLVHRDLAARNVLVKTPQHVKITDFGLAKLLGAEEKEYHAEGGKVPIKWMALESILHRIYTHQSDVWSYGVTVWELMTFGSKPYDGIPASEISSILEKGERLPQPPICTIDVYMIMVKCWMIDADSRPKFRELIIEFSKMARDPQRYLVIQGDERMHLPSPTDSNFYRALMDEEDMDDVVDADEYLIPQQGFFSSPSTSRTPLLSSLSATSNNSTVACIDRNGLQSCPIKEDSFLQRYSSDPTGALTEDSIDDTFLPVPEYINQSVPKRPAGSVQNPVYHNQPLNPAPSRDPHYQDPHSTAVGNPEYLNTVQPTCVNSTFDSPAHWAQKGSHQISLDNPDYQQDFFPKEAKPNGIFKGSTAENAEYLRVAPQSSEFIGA

[8] = target: Follistatin-related protein 3 (Homo sapiens) (UniProt O95633); test: compounds binding follistatin-related protein 3 – biochemical, small-molecule microarray, 635 nm fluorescence, primary screen (AID 1105); details: FSTL3 binding, higher = more signal;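 also: score merges emission near 667 nm and signal to noise per printed spot across three slides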
Sequence of Follistatin-related protein 3 (Homo sapiens) (O95633 whole entry, looked up): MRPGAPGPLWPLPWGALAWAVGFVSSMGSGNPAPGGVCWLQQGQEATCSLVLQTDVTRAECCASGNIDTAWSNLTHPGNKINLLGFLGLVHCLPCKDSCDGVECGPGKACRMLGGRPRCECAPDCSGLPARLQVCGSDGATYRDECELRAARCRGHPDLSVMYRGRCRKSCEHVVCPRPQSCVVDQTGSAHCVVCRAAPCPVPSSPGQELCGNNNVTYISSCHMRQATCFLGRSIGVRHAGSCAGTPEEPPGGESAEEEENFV

[9] = target: Dickkopf-related protein 1 (Homo sapiens) (UniProt O94907); test: small molecules binding DKK1 protein – biochemical, small-molecule microarray, 635 nm fluorescence scan, primary screen (AID 1106); details: higher = more signal;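 also: score merges emission near 667 nm with signal to noise over three replicate slides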
Sequence of Dickkopf-related protein 1 (Homo sapiens) (O94907 whole entry, looked up): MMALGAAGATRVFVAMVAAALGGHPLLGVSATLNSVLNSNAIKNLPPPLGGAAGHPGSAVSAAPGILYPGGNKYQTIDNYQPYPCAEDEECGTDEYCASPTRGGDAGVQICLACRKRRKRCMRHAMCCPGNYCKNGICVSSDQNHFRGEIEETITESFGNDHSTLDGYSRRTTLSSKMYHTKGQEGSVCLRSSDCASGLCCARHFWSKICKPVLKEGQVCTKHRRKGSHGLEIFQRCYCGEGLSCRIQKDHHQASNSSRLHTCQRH

[10] = tested on: Inhibin beta A chain (activin A); test: small molecules binding activin A – biochemical, small-molecule microarray, 635 nm fluorescence scan, primary screen (AID 1107); details: INHBA, higher = more signal;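 also: mouse activin A protein probed at 4.33 µg/mL on printed slides; score merges bound-protein fluorescence near 667 nm with spot signal-to-noise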
[11] = tested on: Human papillomavirus type 1a protein E7 (residues 44-93); test: small molecules binding HPV E7 44-93 – biochemical, small-molecule microarray, residues 44-93, 635 nm fluorescence, primary screen (AID 1108); details: fluorescence 635 nm, higher = more signal;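 also: E7 fragment applied at 1 µg/mL in TBST for 1 h at 4 C; score combines spot fluorescence with its signal to noise ratio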
[12] = hepatitis C replication reporter changes, two-sided – Huh7 cells, luciferase reporter, HCV replication inhibitor project, primary screen (AID 1109); details: Huh7 HCV replicon luciferase reporter, 48 h; higher = more signal;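 also: huh7 hepatoma cells harbouring a luciferase neomycin HCV replicon reporter; luciferase luminescence as measure of HCV replicon replication; test concentration not given here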
[13] = target: Left-right determination factor 2 (Homo sapiens) (UniProt O00292); test: small molecules binding LEFTY2 protein – biochemical, small-molecule microarray, 635 nm fluorescence scan, primary screen (AID 1110); details: higher = more signal
Sequence of Left-right determination factor 2 (Homo sapiens) (O00292 whole entry, looked up): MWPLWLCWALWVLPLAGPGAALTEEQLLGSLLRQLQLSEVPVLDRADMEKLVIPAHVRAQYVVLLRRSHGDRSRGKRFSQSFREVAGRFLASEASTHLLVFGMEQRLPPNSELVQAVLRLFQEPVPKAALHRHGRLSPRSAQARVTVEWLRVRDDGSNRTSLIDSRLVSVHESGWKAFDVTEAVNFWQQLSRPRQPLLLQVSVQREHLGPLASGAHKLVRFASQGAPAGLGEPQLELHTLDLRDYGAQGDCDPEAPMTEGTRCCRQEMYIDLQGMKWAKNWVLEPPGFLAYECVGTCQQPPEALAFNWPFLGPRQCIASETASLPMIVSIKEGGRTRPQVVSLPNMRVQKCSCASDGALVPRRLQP

[14] = target: Calmodulin-1 (Homo sapiens) (UniProt P0DP23); test: small molecules binding calmodulin-1 with EGTA – biochemical, small-molecule microarray, Cy5-labelled CALM1, profiling panel (AID 1111); details: Cy5-CALM1 binding fluorescence, higher = more signal;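 also: labelled calmodulin applied in Tris saline Tween buffer holding calcium plus EGTA and DTT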
[15] = target: Calmodulin-1 (Homo sapiens) (UniProt P0DP23); test: small molecules binding Ca-loaded calmodulin-1 – biochemical, small-molecule microarray, Cy5-labelled CALM1, plus calcium, artefact control for SMM control-protein annotation, profiling panel (AID 1112); details: Cy5-CALM1 binding fluorescence, higher = more signal;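 also: score merges spot fluorescence with signal to noise from triplicate slides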
[16] = probe aWnt5a binding to arrayed compounds – biochemical, biotinylated probe, 635/667 nm fluorescence, primary screen (AID 1113); details: small-molecule microarray, higher = more signal;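 also: score merges 667 nm fluorescence intensity with signal-to-noise per printed feature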
[17] = probe aShh binding to arrayed compounds – biochemical, biotinylated probe, 635/667 nm fluorescence, primary screen (AID 1114); details: small-molecule microarray, higher = more signal;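 also: probe is biotin-labelled aShh protein from a stem cell growth factor screen; measures binding of labelled protein to compounds printed on the slide; score merges feature fluorescence at 667 nm with signal-to-noise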
[18] = probe aNog binding to arrayed compounds – biochemical, biotinylated probe, 635/667 nm fluorescence, primary screen (AID 1115); details: small-molecule microarray, higher = more signal;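 also: probe is biotinylated aNog protein used at 0.15 µg/mL for 1 h at 4 C; z-score combines 667 nm fluorescence of each spot with its signal to noise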
[19] = target: Torsin-1A-interacting protein 1 (Homo sapiens) (UniProt Q5JTV8); test: compound microarray binding of lysate hLAP1 – cell lysate, small-molecule microarray, COS7 lysate, 635/667 nm fluorescence, primary screen (AID 1116); details: 635 nm fluorescence, higher = more signal
Sequence of Torsin-1A-interacting protein 1 (Homo sapiens) (Q5JTV8 whole entry, looked up): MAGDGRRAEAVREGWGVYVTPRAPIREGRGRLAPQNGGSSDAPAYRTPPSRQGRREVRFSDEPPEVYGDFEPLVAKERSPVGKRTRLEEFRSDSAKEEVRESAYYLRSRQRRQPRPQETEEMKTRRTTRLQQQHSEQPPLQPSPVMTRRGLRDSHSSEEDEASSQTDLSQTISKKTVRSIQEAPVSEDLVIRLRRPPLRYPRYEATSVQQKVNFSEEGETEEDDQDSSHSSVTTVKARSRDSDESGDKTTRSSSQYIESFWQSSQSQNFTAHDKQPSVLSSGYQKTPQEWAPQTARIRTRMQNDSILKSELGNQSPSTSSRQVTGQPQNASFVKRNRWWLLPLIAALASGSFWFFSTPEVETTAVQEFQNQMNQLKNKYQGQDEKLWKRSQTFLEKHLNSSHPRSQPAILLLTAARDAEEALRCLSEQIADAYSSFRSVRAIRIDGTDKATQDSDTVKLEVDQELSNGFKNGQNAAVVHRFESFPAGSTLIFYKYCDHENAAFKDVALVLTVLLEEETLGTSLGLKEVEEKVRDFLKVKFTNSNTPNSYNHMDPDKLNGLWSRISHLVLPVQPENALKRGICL

[20] = target: Alpha-bungarotoxin (Bungarus multicinctus) (UniProt P60615); test: compounds binding labelled alpha-BTX control protein – biochemical, small-molecule microarray, Alexa647 label, 635/667 nm fluorescence, artefact control for SMM control protein annotation, profiling panel (AID 1117); details: alpha-BTX-A647 binding fluorescence, higher = more signal
Sequence of Alpha-bungarotoxin (Bungarus multicinctus) (P60615 whole entry, looked up): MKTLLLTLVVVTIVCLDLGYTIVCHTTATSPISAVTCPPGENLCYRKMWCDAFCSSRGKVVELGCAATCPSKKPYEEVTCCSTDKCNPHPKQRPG

| Structure (SMILES) | composite z-score [1] | composite z-score [2] | composite z-score [3] | z-score [4] | composite z-score [5] | composite z-score [6] | composite z-score [7] | composite z-score [8] | composite z-score [9] | composite z-score [10] | composite z-score [11] | z-score [12] | composite z-score [13] | composite z-score [14] | composite z-score [15] | composite z-score [16] | composite z-score [17] | composite z-score [18] | composite z-score [19] | composite z-score [20] |
| --- | --- | --- | --- | --- | --- | --- | --- | --- | --- | --- | --- | --- | --- | --- | --- | --- | --- | --- | --- | --- |
| O=C(NCCN1CCOCC1)[C@@H]1c2ccccc2C(=O)N(C2CCCCC2)[C@H]1c1ccc(CO)cc1 | 1.06 | 0.484 | 0.92 | 0.261 (inactive) | -0.534 | -0.362 | -1.03 | -0.942 | -0.809 | 0.891 | 1.44 | -1.49 | -0.0308 | 0.0999 | -0.336 | -0.101 | -0.138 | 0.76 | 0.0614 | -0.0569 |
| COC(=O)[C@@]1(Cc2ccc(OC)cc2)[C@H]2c3cc(C(=O)N4CCCC4)n(Cc4ccc(O)c(OC)c4)c3C[C@H]2CN1C(=O)c1ccccc1 | 1.18 | 1.92 | 1.39 | -1.15 (inactive) | 0.511 | 0.164 | 0.207 | 0.282 | 0.0115 | -0.0478 | 0.425 | -1.78 | -0.114 | 2.7 | 0.957 | 0.755 | 1.04 | 2.35 | 3.25 | 1.25 |
| CO[C@H]1O[C@H](CO)[C@@H](OC(=O)Nc2cccc(F)c2)[C@H](OC(=O)Nc2ccccc2)[C@@H]1OC(=O)Nc1ccccc1 | 0.931 | 0.433 | 0.824 | -1.24 (inactive) | 1.35 | 1.28 | 0.397 | 1.2 | -0.259 | 0.489 | 1.26 | -3.23 | 0.071 | 0.471 | -0.365 | 0.0257 | 0.365 | 0.883 | 0.642 | 0.0941 |
| CCOC(=O)C1=CC[C@@H](c2ccccc2)N(S(=O)(=O)c2ccc(C)cc2)[C@H]1c1ccccc1C | 1.42 | 0.311 | 0.431 | -0.876 (inactive) | 0.607 | 0.683 | 0.375 | 1.05 | 0.349 | 0.97 | 1.18 | -1.6 | 0.104 | 0.232 | 0.296 | -0.0512 | 0.294 | -0.0496 | 0.336 | -0.0244 |
| C=CCN1C(=O)[C@@]2(Cc3ccccc31)N=C(c1ccc(OCCCO)cc1)O[C@H]2c1ccccc1 | 1.16 | 1.01 | 0.935 | -1.52 (inactive) | 0.583 | 1.32 | 0.435 | 0.983 | 0.776 | 1.13 | 0.896 | -2.11 | 0.308 | 0.355 | -0.231 | 0.0458 | 0.308 | 0.89 | 0.895 | 0.306 |
| CCN(CC)c1ccc(N2CC=CC34O[C@@H]5C=CCCOC(=O)C5[C@H]3C(=O)N(CCCCCCO)[C@@H]4C2=O)cc1 (stereo not given in full) | 1.93 | -0.0776 | 0.414 | -1.98 (inactive) | -1.26 | -0.39 | -0.661 | -0.879 | -0.555 | 0.816 | -0.873 | 0.234 | -0.395 | -0.235 | 0.307 | -0.096 | -0.26 | -0.229 | 1.33 | -0.419 |
| CCCC[C@@H]1C[C@H]1[C@@H](NC(=O)C(C)(C)C)c1ccc(C(F)(F)F)cc1 | -0.0923 | 0.767 | 1.44 | -2.95 (inactive) | -1.23 | -0.266 | -1.76 | -1.63 | -1.61 | 0.328 | 0.946 | -1.71 | -1.61 | 1.18 | 1.3 | -0.203 | 0.102 | 1.52 | 0.473 | -0.0729 |
| CCCC#C[Si](O[C@H](CC)c1cn(Cc2cccc(Cl)c2)nn1)(C(C)C)C(C)C | 0.377 | -0.23 | -0.45 | -1.01 (inactive) | 1.11 | 1.05 | 0.484 | 0.566 | 0.52 | -0.121 | 1.3 | -0.113 | 0.431 | 0.0375 | 0.169 | -0.0944 | -0.153 | -0.307 | 0.545 | -0.2 |
| CC1CC/C=C\[C@H]2OC34C=CCN(Cc5ccccc5)C(=O)[C@H]3N(CCCO)C(=O)[C@@H]4C2C(=O)O1 (stereo not given in full) | 0.881 | -0.307 | 0.45 | -0.0477 (inactive) | -1.14 | -0.657 | -0.574 | -1.07 | -0.538 | -0.192 | -0.537 | -1.29 | -2.03 | -0.226 | 0.876 | -0.202 | -0.449 | 0.0522 | -0.0302 | -0.973 |
| COC(=O)[C@@]1(Cc2ccc(OC)cc2)[C@H]2c3cc(C(=O)N(C)C)n(C)c3C[C@H]2CN1C(=O)c1ccccc1 | 0.843 | 0.928 | 1.28 | -1.96 (inactive) | 0.924 | 0.789 | 0.534 | 1.33 | -0.105 | 0.511 | 1.45 | -2.62 | -0.239 | 2.01 | 0.749 | 0.0337 | 0.527 | 2.11 | 1.15 | 0.696 |
| Cc1ccc(S[C@]2(C(=O)NCCCN(C)C)CC(=O)N(Cc3cc(C(F)(F)F)cc(C(F)(F)F)c3)[C@@H]2c2ccc(CO)cc2)cc1 | -1 | -0.214 | 0.495 | 0.269 (inactive) | -1.11 | -0.655 | -0.675 | 0.259 | -1.62 | 0.798 | -0.224 | 0.478 | -0.286 | 0.136 | 0.499 | -0.152 | -0.0769 | -0.29 | 0.523 | 0.182 |
